Screening results: PubChem BioAssay, National Center for Advancing Translational Sciences (NCATS)
ATXN viability: Viability Counterscreen for Primary qHTS for Inhibitors of ATXN expression. S2 cells (HEK-293 line with an ATXN2-luciferase reporter) viability, CellTiter-Fluor protease fluorescence, 24 h. Potency, µM (highest dose often 56.7 µM), usual class: cytotoxic. 0.49% of 400,000 active; further: nearly all actives have a fitted effect of over 40% in size
TDP1 cell CPT: qHTS for Inhibitors of human tyrosyl-DNA phosphodiesterase 1 (TDP1): qHTS in cells in presence of CPT. 12% of 420,000 active. Potency, µM (titrated, usually from 46.2 µM), usual class: inhibitors. AID 686979, 2013. chicken DT40 Tdp1-/-;hTDP1 cells + 20 nM CPT, ATP luminescence, 48 h; further: nearly all actives have a fitted effect of over 55% in size
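Cell growth measured by CellTiter-Glo luminescence after a minimum 48 h, 37 C compound exposure with 20 nM CPT in Tdp1-knockout DT40 cells stably expressing hTDP1, seeded 400/well; qHTS titration format.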
ATXN2 expr inh: Primary qHTS for Inhibitors of ATXN expression. 0.72% of 360,000 active. HEK-293 ATXN2-luciferase reporter, luminescence, 24 h. Potency, µM (top dose mostly 57 µM), actives largely listed as inhibitors; further: nearly all actives have a fitted effect of over 55% in size
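qHTS (up to 57 uM final) was run with 24 h compound exposure of reporter cells at 37 °C. Each well was multiplexed: SteadyGlo luminescence measured ATXN2-luciferase expression after a fluorogenic Gly-Phe-AFC viability readout (25 uM final).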
HepG2 tox-1: qHTS for Inhibitors of TGF-b: Cytotox Counterscreen. AID 588856, 2011. 0.76% of 410,000 active. Potency, µM (top dose mostly 46.1 µM), most hits filed as cytotoxic. HepG2 CAGA-GFP viability, ATP luminescence, 18 h
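HepG2 CAGA-GFP cells (1000/well, DMEM with 1% FBS) received compound, then TGF-beta at 500 pg/mL final, and were incubated 18 hours at 37 degrees C. Viability was read by CellTiter-Glo luminescence. Media-only wells were set as complete cell-killing and DMSO as no toxicity.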
TDP1 cell noCPT: qHTS for Inhibitors of human tyrosyl-DNA phosphodiesterase 1 (TDP1): qHTS in cells in absence of CPT | Potency, µM (series often up to 46.2 µM), actives largely listed as inhibitors | DT40 Tdp1-/- hTDP1 cells, no CPT, ATP luminescence, 48 h | 15% of 420,000 active; further: nearly all actives have a fitted effect of over 55% in size
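Stably hTDP1-transfected Tdp1-null chicken DT40 cells were treated with library compounds minus camptothecin and grown for at least 48 hr at 37 °C, after which cellular ATP was quantified by luminescence.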
TGFb inhibitor: qHTS for Inhibitors of TGF-b. HepG2 CAGA-GFP TGF-b/SMAD3 reporter, GFP fluorescence, 18 h; TGF-beta stimulated, 500 pg/mL final. Potency, µM (titrated, usually from 46.1 µM), actives largely listed as inhibitors. 1.2% of 410,000 active; further: nearly all actives have a fitted effect of over 65% in size
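Smad-responsive CAGA-GFP expression was quantified in HEPG2 cells exposed to compounds and 500 pg/mL final TGF-beta for 18 h at 37 degrees C; unstimulated wells defined full inhibition.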
TGFb CAGA inh: qHTS for Inhibitors of TGF-b: Confirmation of Cherry Picks | shares compounds with TGFb inhibitor | HepG2 CAGA-GFP TGF-b reporter, GFP fluorescence, 18 h; cells stimulated with TGF-beta, 500 pg/mL | Potency, µM (series often up to 46.1 µM), actives largely listed as inhibitors | 63% of 1,600 active | AID 720534, 2013; further: nearly all actives have a fitted effect of over 65% in size
HepG2 tox-2: qHTS for Inhibitors of TGF-b: Cytotox Counterscreen for Cherry Picks; Potency, µM (top dose mostly 46.1 µM), actives largely listed as inhibitors; shares compounds with TGFb inhibitor; HepG2 CAGA-GFP viability, ATP luminescence, 18 h; cells stimulated with TGF-beta, 500 pg/mL; 27% of 1,600 active; further: nearly all actives have a fitted effect of over 70% in size
CCL64 TGFb inh: qHTS for Inhibitors of TGF-b: CCL64 Cells Orthogonal Assay for Cherry Picks; shares compounds with TGFb inhibitor; CCL64 CAGA-GFP reporter, TGF-b stimulated, GFP fluorescence, 18 h; Potency, µM (series often up to 46.1 µM), usual class: inhibitors; 41% of 1,600 active; further: nearly all actives have a fitted effect of over 65% in size
TGFb COP inh: qHTS for Inhibitors of TGF-b: Hit Validation in HepG2 Cells using COP promoter; shares compounds with TGFb inhibitor; HepG2 COP-GFP TGF-b reporter, GFP fluorescence, 18 h; cells stimulated by added recombinant TGF-beta; Potency, µM (series often up to 46.1 µM), most hits filed as inhibitors; 3% of 1,600 active; AID 720537, 2013; further: nearly all actives have a fitted effect of over 70% in size
Hits are given with their value; . = inactive; ? = inconclusive; / = not tested or not shown; [ ] = dose if it differs, or a comment. Only some compounds are listed: those with a hit (about 17% of all), similar ones and a draw of the others. The call rests on the fitted dose curve; in most records, active means well fitted curve in the direction sought with a large enough effect; inconclusive means small, poorly fitted or top-dose-only effect, or another doubt; inactive means no such curve, though single readings can be large; an effect the other way counts as inactive or inconclusive.

SMILES	ATXN viability	TDP1 cell CPT	ATXN2 expr inh	HepG2 tox-1	TDP1 cell noCPT	TGFb inhibitor	TGFb CAGA inh	HepG2 tox-2	CCL64 TGFb inh	TGFb COP inh
CCCS(=O)(=O)NC(=O)C1(C)CCCN(C(=O)c2cc(OC)c(OC)c(OC)c2)C1 (centres undefined)	.	.	.	.	.	.	/	/	/	/
CCc1ccccc1Oc1nc(NCc2ccccc2)nc2ccsc12	.	?	.	.	?	11.2µM	23.1µM	?	16.4µM	.
O=[N+]([O-])c1cc2c(c3cccnc13)COCO2	.	?	.	.	?	?	18.4µM	.	.	.
CC(C)=CCNc1ncnc2c1c(C#N)cn2C1OC(CO)C(O)C1O (centres undefined)	?	5.8µM	.	.	4.11µM	3.98µM	0.731µM	?	.	.
O=C(Nc1ccccc1C(=O)Nc1nnc(C(F)(F)F)s1)c1ccccc1Cl	?	?	12.6µM	.	16.4µM	3.55µM	5.8µM	4.11µM	6.51µM	.
COc1ccc(CN2CCOc3ccc(C(O)c4cccnc4)cc3C2)c(OC)c1OC (centres undefined)	.	.[9.04 µM]	/	/	.	/	/	/	/	/
O=C(c1[nH]c(C(F)(F)F)nc1-c1ccccc1)N1CCN(c2cccc(C(F)(F)F)n2)CC1	.	4.61µM	.	.	4.61µM	11.2µM	16.4µM	.	13µM	.
O=[N+]([O-])c1cccc(N=Nc2ccc(O)cc2O)c1	?	3.26µM	?	.	5.17µM	2.51µM	11.6µM	8.2µM	5.8µM	.
CC(C)c1ccc(NC(=O)N2c3ccccc3Sc3ccccc32)cc1	.	?	.	.	?	.	/	/	/	/
CC(C)C[C@@H](CN1CCCC1CN1C(=S)NC[C@@H]1Cc1ccc(O)cc1)N1C[C@H](Cc2ccc(O)cc2)N(CCc2ccccc2)C1=S (some centres undefined)	28.2µM	13µM	?	6.31µM	7.31µM	5.62µM	14.6µM	?	8.2µM	.
O=C1C(NS(=O)(=O)c2ccccc2)=C(N2CCN(c3ccc(F)cc3)CC2)C(=O)c2ccccc21	.	?	.	.	?	?	/	/	/	/
CC1(C(=O)Nc2ccccc2Cc2ccccc2)CCN1Cc1ccccc1Cl (centres undefined)	.	?	?	.	23µM	13µM	9.2µM	?	16µM	.
COc1ccc(S(=O)(=O)/N=C2\C=C(Nc3ccc(O)cc3)C(=O)c3ccccc32)cc1	6.3µM	0.82µM	3.2µM	0.89µM	1.5µM	0.79µM	0.58µM	4.1µM	1.3µM	?
CC1CCCCN1S(=O)(=O)Cc1ccccc1Cl (centres undefined)	.	.	.	.	.	.	/	/	/	/
CC(=O)Nc1ccc(NC2=C/C(=N/S(=O)(=O)c3cccs3)c3ccccc3C2=O)cc1	10µM	13µM	16µM	6.3µM	10µM	5µM	2.6µM	3.3µM	9.2µM	5.2µM
CCOc1ccc(CCN2C(=S)N([C@@H](Cc3ccc(O)cc3)CN3CCC[C@@H]3CN3C(=S)NC[C@@H]3CC(C)C)C[C@@H]2Cc2ccc(O)cc2)cc1	7.08µM	5.17µM	?	.	3.66µM	4.47µM	8.2µM	11.6µM	5.17µM	.
O=C(Nc1ncc(Cc2ccccc2)s1)C1CCN(C(=O)c2ccco2)CC1	/	?	/	.	?	.	/	/	/	/
COc1ccc(CN2C(=O)c3ccccc3C2=O)cc1C(=O)N(C)CC(=O)Nc1ccc(C)cc1	?	.	/	.	.	.	/	/	/	/
Cn1c(CNC(=O)c2ccco2)nnc1SCCOc1ccccc1	.	.	.	.	.	.	/	/	/	/
NC(c1csc(Nc2ccc(C(=O)c3ccccc3)cc2)n1)C1CCCCC1 (centres undefined)	/	?	?	.	?	?	/	/	/	/
COc1cccc(CNCc2cc(OC)cc(OC)c2)c1	?	?	.	.	.	.	/	/	/	/
CC1(C(=O)NS(=O)(=O)c2cccc(F)c2)CCN1C(=O)c1cccc(F)c1 (centres undefined)	.	.	.	.	.	.	/	/	/	/
CCN(CC)C(=S)SCC(=O)Nc1ncc2c(n1)CC(C)(C)CC2=O	.	.	.	.	.	.	/	/	/	/
CCN(c1ccccc1)S(=O)(=O)c1ccc(NC(=O)c2nc(S(C)(=O)=O)ncc2Cl)cc1	/	1.2µM	13µM	6.3µM	1µM	6.3µM	4.1µM	5.2µM	1.5µM	6.5µM
O=C(NCCc1ccccc1)C1CCN(S(=O)(=O)c2cccs2)CC1	.	.	.	.	.	?	/	/	/	/
SMILES	ATXN viability	TDP1 cell CPT	ATXN2 expr inh	HepG2 tox-1	TDP1 cell noCPT	TGFb inhibitor	TGFb CAGA inh	HepG2 tox-2	CCL64 TGFb inh	TGFb COP inh
O=[N+]([O-])c1c(Nc2cccc(O)c2)cc(Cl)c2nonc12	10µM	1.8µM	?	3.5µM	1.8µM	3.5µM	2.9µM	3.3µM	2.9µM	4.6µM
CCCC(=O)NCc1nc2cccnc2n1Cc1ccc(F)cc1	/	.	/	.	.	.	/	/	/	/
Cc1onc(-c2c(F)cccc2Cl)c1C(=O)Nc1nnc(C(F)(F)F)s1	?	11.6µM	?	.	14.6µM	17.8µM	20.6µM	?	?	.
CCCOc1ccc(S(=O)(=O)n2cc(F)c(=O)[nH]c2=O)cc1	.	?	.	.	?	.	/	/	/	/
O=C(Nc1ccc(F)c(Cl)c1)C1Cc2c(-c3ccc(Cl)cc3)ccnc2O1 (centres undefined)	?	16.4µM	?	.	?	15.8µM	10.3µM	?	18.4µM	.
Clc1ccc2nc(-c3ccco3)c(Cc3ccccc3)n2c1	?	16.4µM	.	.	?	11.2µM	14.6µM	?	?	.
Cc1ccccc1Cn1ccc(NC(=O)c2cnn3c2NC(c2ccccc2)CC3C(F)(F)F)n1 (centres undefined)	.	?	.	.	?	7.94µM	?	?	23.1µM	.
Cc1ccc(NC(=O)CN2CC(C)SC2=NC2CCCCC2)cc1 (centres undefined)	?	?	.	.	?	?	?	.	.	.
N#Cc1sc2nccc(Nc3ccccc3)c2c1N	?	?	.	.	2.06µM	4.47µM	8.2µM	.	.	.
